The whole screen tested about 340,000 compounds, of which about 6,200 (1.8%) were called active. Entries that show only a call come without a potency. Roughly 10% stayed inconclusive and do not appear here. This excerpt belongs to a sample that is enriched for actives. Unmarked numbers belong to inactive results. The call rests on the fitted dose curve; in most records, active means well fitted activation curve with a large enough effect; inconclusive means small, poorly fitted or top-dose-only effect; inactive means no such curve, though single readings can be large or run the other way.
Potency means the concentration at half of the fitted maximal effect.

The assay can be described thus: A quantitative high throughput screen for small molecules that induce DNA re-replication in SW480 colon adenocarcinoma cells. Further: nearly all actives have a fitted effect of over 55% in size. Conditions: Hoechst DNA content imaging, 48 h; series mostly up to 46.1 µM. In short, it runs like this:
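Per well, 250 cells were exposed to pinned compound for 48 hr. Nuclear DNA was visualised with Hoechst (40 min, 37 C) and total object intensity recorded by fluorescence scanning.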
In the case of `Oc1ccc(Br)cc1C=Nc1ccc2[nH]ncc2c1`, the Potency entry is “inactive”.

Take `NS(=O)(=O)c1ccc(CCNc2nc(C(F)(F)F)nc3ccccc23)cc1`: the Potency entry is “inactive”.

For the molecule `COc1ccc(-c2cc(C(F)(F)F)nc(S(C)(=O)=O)n2)cc1OC`, the Potency was 4.11 µM (active).

`Cc1cc(C)nc(N/N=C/c2c(CO)cnc(C)c2O)n1`: the Potency was 11.6 µM (active).

`COc1cccc(CNc2nc(C(F)(F)F)nc3ccccc23)c1`: the Potency entry is “inactive”.

Take `CC1C(C)N(C(=O)CCl)c2ccccc2N1C(=O)CCl` (stereo not given): the Potency was 5.17 µM (active).

In the case of `CC(=O)Nc1nonc1-c1nc2ccccc2n1Cc1ccccn1`, the Potency entry is “inactive”.

As to `O=C(NC1=CC(=O)c2ccccc2C1=O)c1ccccc1`, the Potency is 5.8 µM (active).

Take `O=C(Nc1cccc(Cl)c1N1CCOCC1)c1ccc2c(c1)OCCO2`: the Potency was 2.31 µM (active).

Turning to `O=C(NN=Cc1ccccc1O)NN=Cc1ccccc1O`, the Potency was 16.4 µM (active).

Turning to `COc1ccc(CCNC(=O)COC(=O)c2cc(=O)c3ccccc3o2)cc1`, the Potency entry was “inactive”.

Turning to `CC(C)(C)c1ccc(C(=O)NCCn2c(N)c(C#N)c3nc4ccccc4nc32)cc1`, the Potency was 20.6 µM (active).

On to `N#CCc1ccc(OC(=O)c2cccnc2)cc1`, for which the Potency entry was “inactive”.

For the molecule `COC1=CC(=O)OC(C)(c2ccccc2)C1` (stereo not given), the Potency result was “inactive”.

For the molecule `Cc1ccc(SC(CC(=O)c2ccc(C(C)(C)C)cc2)C(=O)O)cc1` (stereo not given), the Potency was 20.6 µM (active).

`C/C=C/c1ccc(OCC(=O)NNC(=O)CN(C)S(=O)(=O)c2ccc(C)cc2)c(OC)c1`: the Potency entry is “inactive”.

Take `C=CC[C@H](CC(=O)NCCO)C(=O)N[C@@H](COC(=O)[C@@H](CC=C)Cc1ccc(F)cc1)Cc1c[nH]c2ccccc12`: the Potency entry was “inactive”.

On to `C[C@@H]1CN([C@@H](C)CO)C(=O)c2cccc(NS(=O)(=O)c3ccc(F)cc3)c2O[C@H]1CN(C)C(=O)NC1CCCCC1`, for which the Potency entry is “inactive”.

Consider `Cc1ccc(S(=O)(=O)c2nnn3c2nc(N2CCN(c4ccccn4)CC2)c2ccccc23)cc1`, for which the Potency result was “inactive”.

As to `CC(OC(=O)CNC(=O)c1ccc(Cl)c([N+](=O)[O-])c1)C(=O)NCc1ccco1` (stereo not given), the Potency entry is “inactive”.

With `Cc1ccc(S(=O)(=O)Cc2cc(-c3ccc(Cl)cc3)no2)cc1`, the Potency entry is “inactive”.

Consider `O=C(Nc1ccc2c(c1)OCO2)C1CC1(Cl)Cl` (stereo not given), for which the Potency result was “inactive”.

Regarding `COc1ccc(NS(=O)(=O)c2cc(NC(=O)c3ccc(S(=O)(=O)N(C)C)cc3)ccc2N2CCOCC2)cc1`, the Potency result was “inactive”.

For `Cc1cccc(C2=N/C(=C/c3cccs3)C(=O)O2)c1`, the Potency is 4.61 µM (active).

Take `O=C(Nc1c[nH]c(=O)[nH]c1=O)OCc1ccccc1`: the Potency entry was “inactive”.

On to `CC1CCCCC12NC(=O)N(CC(=O)N1CCN(c3ccccc3)CC1)C2=O` (stereo not given), for which the Potency result was “inactive”.

`COc1cccc2oc(CCc3ccccc3)cc(=O)c12`: the Potency result is “inactive”.

In the case of `CC12CCCCC1=CC(=O)CC2` (stereo not given), the Potency result was “inactive”.

As to `CC1CCC(NC(=O)C2c3ccccc3C(=O)N2Cc2ccc3c(c2)OCO3)CC1` (stereo not given), the Potency entry is “inactive”.

Consider `COc1ccc2[nH]cc(/C=C(/C#N)S(=O)(=O)c3ccccc3)c2c1`, for which the Potency result was “inactive”.

`CC1(C)N=C(N)NC(Nc2ccc(Cl)cc2)=N1`: the Potency entry is “inactive”.

For `Cc1cc2c(cc1C)NC1(C[C@H]3CCC(=O)N4CC[C@@H](C1)[C@@H]34)C(=NC(C)(C)CC(C)(C)C)N2` (stereo not given in full), the Potency entry was “inactive”.

`O=C(c1cccs1)N1CCCC(c2nc(-c3ccc(F)cc3)no2)C1` (stereo not given): the Potency entry is “inactive”.

`Oc1ccc(Br)cc1/C=N/Nc1ccccn1`: the Potency was 9.2 µM (active).

For `COc1ccc(OC)c2[nH]c(=O)c(CCNC(=O)C(=O)c3c[nH]c4ccccc34)cc12`, the Potency was 20.6 µM (active).

`CN(NC(=O)c1ccccc1F)c1nc(C(F)(F)F)nc2ccccc12`: the Potency is 0.517 µM (active).

With `CCCC(O)(c1ccccc1)C(c1ccccc1)c1ccccn1` (stereo not given), the Potency entry was “inactive”.

Take `CC(C)[C@@H](C(=O)OCC(=O)c1ccc2c(c1)NC(=O)CO2)N1C(=O)c2ccccc2C1=O`: the Potency entry was “inactive”.

On to `C#CCOCCOCCOCCNc1nc(N2CCOCC2)nc(N2CCN(C(=O)[C@H](Cc3ccc(O)cc3)n3cc(CCO)nn3)CC2)n1`, for which the Potency entry is “inactive”.

In the case of `Cn1c(NC(=O)c2ccccc2)nc2ccccc21`, the Potency entry is “inactive”.

On to `COc1ccc(/C=C/C(=O)OCC(=O)N2CCN(S(=O)(=O)c3ccc(C)cc3C)CC2)cc1OC`, for which the Potency entry was “inactive”.

As for `CCc1ccc(C(CNc2nc(C(F)(F)F)nc3ccccc23)N(C)C)cc1` (stereo not given), the Potency was 20.6 µM (active).

As for `CN(C(=O)c1cccc(NC(=O)Cc2cccc(NC(=O)C3CCCN(C(=O)C4CC4)C3)c2)c1)C1CCC1` (stereo not given), the re-replication activation is 3.52% [at 9.22 µM].

As to `Cc1cc(C(=O)N/N=C/c2cc([N+](=O)[O-])cc(C)c2O)n[nH]1`, the Potency result was “inactive”.

For the molecule `COc1ccc(CCC(=O)Nc2ccc(Cl)c(S(=O)(=O)N3CCOCC3)c2)cc1OC`, the Potency result is “inactive”.

Consider `Cc1cc(C(=O)N/N=C/c2ccccn2)c2ccccc2n1`, for which the Potency entry is “inactive”.

For the molecule `CC(C(=O)NC1CCS(=O)(=O)C1)N1C(=O)/C(=C/c2ccc(Cl)cc2)SC1=S` (stereo not given), the Potency result is “inactive”.

Consider `Nc1ncnc2c1cnn2C1CC(O)C(CO)O1` (stereo not given), for which the Potency result was “inactive”.

For the molecule `O=C(Nc1ccc2nc3n(c(=O)c2c1)CCCC3)c1ccc(Cl)nc1`, the Potency result is “inactive”.

Take `COc1cc(OC)cc(C(=O)N[C@H](C(=O)NNC(=O)c2ccc(Br)cc2)C(C)C)c1`: the Potency result is “inactive”.

As to `O=S(=O)(NCc1ccc(Cl)cc1Cl)c1cccs1`, the Potency entry was “inactive”.

As to `Cc1cccc(N(CC(=O)N=Nc2c(O)[nH]c3ccccc23)S(C)(=O)=O)c1C`, the Potency entry is “inactive”.

In the case of `C#CCOCCOCCOCCNc1nc(N2CCN(C(=O)Cn3cc(CCO)nn3)CC2)nc(N2CCN(C(=O)[C@H](CCCCN)n3cc(CCCC)nn3)CC2)n1`, the re-replication activation is 7.81% [at 9.22 µM].

With `COc1cc(OC)c(/C=N/NC(=O)c2ccc([N+](=O)[O-])cc2)cc1Br`, the Potency entry was “inactive”.

For the molecule `CN(CC(=O)NCCc1ccc(S(N)(=O)=O)cc1)CC(=O)Nc1ccc(Cl)cc1`, the Potency entry is “inactive”.

Regarding `Cc1cc(C#N)c(SCC(N)=O)nc1-c1ccc(F)cc1`, the Potency entry was “inactive”.

On to `CCC(=O)NC(Nc1nc2ccc(C)cc2s1)(C(=O)OC)C(F)(F)F` (stereo not given), for which the Potency entry is “inactive”.

As to `N#Cc1cc([N+](=O)[O-])ccc1NC(=O)COC(=O)c1cnccn1`, the Potency result was “inactive”.

Take `CC(=O)c1c(OCC(=O)N(C)C2CCCCC2)ccc2c(C)cc(=O)oc12`: the Potency entry is “inactive”.

In the case of `CCCNC(=O)c1onc(CSc2ccc(F)cc2)c1C(=O)NC(C)C`, the Potency result is “inactive”.

Turning to `Cc1cc(-c2ccc(C)c(S(=O)(=O)NCCCN(Cc3ccccc3)C(C)C)c2)on1`, the Potency is 18.4 µM (active).

Regarding `CC[C@]1(C(=O)OC)[C@H]2C(=O)N(Cc3ccccc3)C(=O)[C@H]2[C@H]2CN=C(SCc3ccc(Cl)cc3)N21`, the Potency result was “inactive”.

For the molecule `COc1ccc(N=C(C)c2sc3ccccc3c2O)cc1`, the Potency entry is “inactive”.

On to `O=C(N/N=C\c1cc2c(cc1Cl)OCO2)c1ccc(Br)s1`, for which the Potency is 7.31 µM (active).

`CSCCC(NC(=O)c1ccccc1)C(=O)N1CCN(Cc2ccc(Cl)cc2)CC1` (stereo not given): the Potency result was “inactive”.

These data come from PubChem BioAssay AID624297 (National Center for Advancing Translational Sciences (NCATS), 2012).
